According to PubChem BioAssay (EPA / NIEHS):
Activity calls are given as the source filed them. Rule for the calls: active = hit-call score of the fitted dose curve at least 0.9, where 1 is the maximum; inactive = score below 0.9.

molecular target: X-box-binding protein 1 (Homo sapiens) (UniProt P17861); assay: ATG_Xbp1_CIS: Attagene CIS-FACTORIAL HepG2 Assay for human X-box Binding Protein 1 (XBP1) (AID 2282972); conditions: HepG2 XBP1 cis-element reporter, Attagene multiplex; actives raise or lower the signal
Experimental: ATG_CIS is a cell-based, multiplexed-readout assay that uses HepG2, a human liver cell line, with measurements taken at 24 hours after chemical dosing in a 24-well plate.ATG_Xbp1_CIS is one of 52 assay component(s) measured or calculated from the ATG_CIS assay. It is designed to make measurements of mRNA induction, a form of inducible reporter, as detected with fluorescence intensity signals by Reverse transcription polymerase chain reaction (RT-PCR) and Capillary electrophoresis technology.Data from the assay component ATG_Xbp1_CIS was analyzed into 1 assay endpoint. This assay endpoint, ATG_Xbp1_CIS, was analyzed with bidirectional fitting relative to DMSO as the negative control and baseline of activity. Using a type of inducible reporter, measures of mRNA for gain or loss-of-signal activity can be used to understand the reporter gene at the transcription factor-level as they relate to the gene XBP1. Furthermore, this assay endpoint can be referred to as a primary readout, because this assay has produced multiple assay endpoints where this one serves a reporter gene function. To generalize the intended target to other relatable targets, this assay endpoint is annotated to the dna binding intended target family, where the subfamily is basic leucine zipper.
Human liver HepG2 cells are transiently transfected with multiple reporter transcription units (MRTUs) in 6-well plates using FuGene 6 reagent (Roche; 3 ml FuGene/1 mg DNA). The MRTU constructs are regulated by a cis-regulating element (promoter). […] A major difference between the CIS and TRANS system is that in CIS activities of endogenous TFs are measured, whereas the TRANS assay evaluates changes in activities of exogenous, chimeric NR-Gal4 proteins. […] At the end of 24 hour incubation, total RNA was isolated using TriZol reagent (Invitrogen). The isolated RNA is then reverse-transcribed using oligo(dT) primer and Mo-MLV reverse transcriptase (Invitrogen) with DNAse I (Ambion) treatment for 30 min. The one-tenth of the produced cDNA was amplified by PCR using Taq DNA polymerase (Invitrogen) and two reporter sequence-specific primers. The PCR products were fluorescently labeled by primer extension with 6-arboxyfluorescein (6-FAM) 5'-labeled reporter sequence-specific primer (2 min at 95 C, 20 s at 68 C and 10 min at 72 C) and these products were digested with 5U of HpaI (New England Biolabs) for 2h at 37 C. The fragments were purified using Qiaquick PCR columns (Qiagen), analyzed on an ABI 3130xL genetic analyzer (Applied Biosystems) with peak positions identified by using a set of X-rhodamine (ROX)-labeled MapMarker1000 molecular weight standards (BioVentures). The raw capillary electrophoresis data was processed using Attagraph software (Attagene).

Chain of X-box-binding protein 1 (Homo sapiens) (P17861 whole entry, looked up): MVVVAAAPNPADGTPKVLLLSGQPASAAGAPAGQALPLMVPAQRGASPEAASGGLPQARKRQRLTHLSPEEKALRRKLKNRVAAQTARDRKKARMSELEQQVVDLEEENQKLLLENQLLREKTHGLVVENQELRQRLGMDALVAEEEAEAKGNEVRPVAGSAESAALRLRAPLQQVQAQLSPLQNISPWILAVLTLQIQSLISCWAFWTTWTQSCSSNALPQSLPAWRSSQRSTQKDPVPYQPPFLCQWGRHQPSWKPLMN

outcome, inactive:
CC1=CCCC(C)(C)C12CCC(C)O2 (stereo not given), c1ccc2c(c1)Oc1ccccc1S2, Brc1ccc(Oc2ccc(Br)cc2)cc1, COc1ccccc1OCC(O)CO (stereo not given), O=C(c1ccccc1)c1ccccc1O, [O-][n+]1ccc(Cl)cc1, CCCC(=O)OC/C=C(\C)CCC=C(C)C, CCCCCCC1CCCC(=O)O1 (stereo not given), CCOc1ccc2c(c1)C(C)CC(C)(C)N2 (stereo not given), CCCCCCCC#N, O=C(C(=O)c1ccccc1)c1ccccc1, CC(=O)CCc1ccccc1, CCCCCCC(O)CCCCCCCCCCC(=O)OC (stereo not given), CC1=NN(c2cc(Cl)c(S(=O)(=O)O)cc2Cl)C(=O)C1N=Nc1ccc(S(=O)(=O)O)cc1 (stereo not given), CN(C)c1ccc(C(c2ccccc2)c2ccc(N(C)C)cc2)cc1, COC(=O)[C@]1(C)CCC[C@@]2(C)[C@H]1CC=C1C=C(C(C)C)CC[C@@H]12, CCOC(=O)c1ccccc1, Cc1cccnc1, CN(C)N=Nc1ccccc1, OCCOCCOCCOCCOCCO, CC(C)n1c(/C=C/[C@@H](O)C[C@@H](O)CC(=O)O)c(-c2ccc(F)cc2)c2ccccc21, c1cc[c]([Bi]([c]2ccccc2)[c]2ccccc2)cc1, Sc1nc2ccccc2s1, COC(=O)c1ccccc1, O=C(O)c1cc(Cl)cc(Cl)c1O, C=C(C)C(=O)OCCCCCC, O=C1NC(=O)C2CC=CCC12 (stereo not given), O=C(O)Cc1c[nH]c2ccccc12, CC/C=C\CCCCCO, CCO[Si](CCCN)(OCC)OCC, CCCCCCC1CCC(=O)O1 (stereo not given), NC(=O)c1ccc([N+](=O)[O-])cc1Cl, O=C(O)c1ccccc1C(=O)O, O=C(C1CCCCC1)N1CC(=O)N2CCc3ccccc3C2C1 (stereo not given), C[Si](C)(C)O[Si](C)(C)O[Si](C)(C)C, CN(C)CCCN1c2ccccc2CCc2ccc(Cl)cc21, O=C(O)c1nc(Cl)c(Cl)c(Cl)c1Cl, O=[N+]([O-])c1ccc2nc[nH]c2c1, CCC(C)=NO, NC(=O)c1ccc(N)cc1
